# Measurements taken from PubChem BioAssay (NCI).
# Compounds without any hit were thinned out: in the full panel of roughly 83,000, 20% have a hit.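 Negative percent growth values reflect cell death: -40 means 40% of the cells present at the start died, and -100 means all died.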 Active and inactive are the calls of the source. Rule for the calls: active = growth percent below 10; inactive = the rest.
# System: HCT-15 colon
# Assay: NCI-60 one-dose screen, 48 h (100 = growth as untreated, 0 = no growth, -100 = all killed)
# Conditions: 10 µM
row,SMILES,growth
1,O=C(Nc1cccc(Br)c1)c1cc(=O)[nH]c2ccccc12,92.4% (inactive)
2,COc1cc(Nc2ccnc(NCCCNc3ccnc4cc(Cl)ccc34)n2)cc(OC)c1,0.0216% (active)
3,CN1CCC(CNc2cc(C3(C(=O)Nc4cc(C(=O)Nc5ccc(Cl)c(C(F)(F)F)c5)ccc4F)CC3)ncn2)CC1,-20.3% (active)
4,N#Cc1c(C#N)c(SSc2c(C#N)c(C#N)c(N)n2-c2ccccc2)n(-c2ccccc2)c1N,102% (inactive)
5,Clc1ccc(Nc2ccnc(NCCNc3ccnc4cc(Cl)ccc34)n2)cc1,3.75% (active)
6,Cc1cc(N(CCCNc2ccnc3cc(Cl)ccc23)Cc2ccc3c(c2)OCO3)nc(N2CCCCC2)n1,-78.3% (active)
7,CCCCN(CCCC)c1cc(C(=O)CCCCCN)c2ccccc2n1,60.1% (inactive)
